{"source": "the antibiotic and cytotoxicity screens of Wong et al. (2023)", "note": "Screen size: about 39,000 compounds; about 3,300 (8.5%) were called active. Shown is part of a subset that was picked to be rich in actives."}
{"test_system": "HepG2", "assay": "cytotoxicity call (relative viability < 0.9)", "conditions": "10 µM"}
{"molecule": "COc1ccc(S(=O)(=O)Nc2ccc3c(c2)CC(=O)N([C@H](C)CO)C[C@H](C)[C@H](CN(C)S(=O)(=O)c2cn(C)cn2)O3)cc1", "cytotoxicity call": "inactive"}
{"molecule": "Cc1ccc(S(=O)(=O)N(C)C[C@H]2OCCCC[C@H](C)Oc3ccc(NC(=O)NC4CCCCC4)cc3C(=O)N([C@@H](C)CO)C[C@@H]2C)cc1", "cytotoxicity call": "inactive"}
{"molecule": "CC(C)NC(=O)Nc1cccc2c1O[C@@H](CN(C)S(=O)(=O)c1cn(C)cn1)[C@@H](C)CN([C@H](C)CO)C2=O", "cytotoxicity call": "inactive"}
{"molecule": "C[C@@H]1CCCCO[C@@H](CN(C)Cc2ccc3c(c2)OCO3)[C@@H](C)CN([C@H](C)CO)C(=O)c2cc(NC(=O)NC3CCCCC3)ccc2O1", "cytotoxicity call": "inactive"}
{"molecule": "C[C@@H]1CN([C@H](C)CO)C(=O)c2cccc(NS(=O)(=O)c3ccc(F)cc3)c2O[C@@H]1CN(C)Cc1ccc(-c2ccccc2)cc1", "cytotoxicity call": "inactive"}
{"molecule": "COC(=O)c1c(CC[C@@H](CO)NC(=O)N[C@H](Cc2ccccc2)Cn2cc(-c3ccccc3N)nn2)oc(C(C)=O)c1C(=O)OC", "cytotoxicity call": "inactive"}
{"molecule": "C[C@@H]1CN([C@H](C)CO)C(=O)Cc2cc(NC(=O)CCCCCC(=O)Nc3ccccc3N)ccc2O[C@@H]1CN(C)Cc1ccc(Oc2ccccc2)cc1", "cytotoxicity call": "active"}
{"molecule": "Cc1ccc(S(=O)(=O)N(C)C[C@@H]2OCCCC[C@H](C)Oc3ccc(NS(C)(=O)=O)cc3C(=O)N([C@@H](C)CO)C[C@H]2C)cc1", "cytotoxicity call": "inactive"}
{"molecule": "COc1ccc(S(=O)(=O)N(C)C[C@@H]2Oc3ccc(NS(=O)(=O)c4c(C)noc4C)cc3C(=O)N([C@H](C)CO)C[C@@H]2C)cc1", "cytotoxicity call": "active"}
{"molecule": "Cn1cnc(CCNC(=O)C[C@H]2CC[C@H]3[C@@H](COC[C@H](O)CN3C(=O)C3CC3)O2)c1", "cytotoxicity call": "inactive"}
{"molecule": "CN(C)Cc1cn(CC[C@@H]2CC[C@H](NS(=O)(=O)c3ccccc3)[C@H](CO)O2)nn1", "cytotoxicity call": "inactive"}
{"molecule": "COc1ccc(COC[C@]23NC(=S)N[C@H](c4ccccc4O2)[C@H]3CO[Si](C)(C)C(C)(C)C)cc1", "cytotoxicity call": "inactive"}
{"molecule": "O=C(N[C@H](c1ccc(Cl)cc1)c1cnccn1)C1CCN(Cc2ccc(Oc3ccccc3)cc2)CC1", "cytotoxicity call": "active"}
{"molecule": "COc1cccc(-c2ccc3c(c2)O[C@H](CN(C)C(=O)C2CCOCC2)[C@@H](C)CN([C@H](C)CO)S3(=O)=O)c1", "cytotoxicity call": "inactive"}
{"molecule": "COc1ccccc1CNC(=O)C[C@H]1C[C@H]2c3cc(NC(=O)Cc4ccncc4)ccc3O[C@H]2[C@@H](CO)O1", "cytotoxicity call": "inactive"}
{"molecule": "C[C@@H]1CCCCO[C@H](CN(C)CC2CCCCC2)[C@H](C)CN([C@H](C)CO)C(=O)c2cc(NC(=O)C3CCCCC3)ccc2O1", "cytotoxicity call": "inactive"}
{"molecule": "NCc1cc2ccc(F)cc2[nH]c1=O", "cytotoxicity call": "inactive"}
{"molecule": "C[C@@H]1CN([C@H](C)CO)C(=O)c2cc(NS(=O)(=O)c3ccc(F)cc3)ccc2O[C@@H]1CN(C)Cc1ccncc1", "cytotoxicity call": "inactive"}
{"molecule": "Nc1nnc(N)c2ccccc12", "cytotoxicity call": "inactive"}
{"molecule": "CSc1nc(C)cc(OCCO)n1", "cytotoxicity call": "inactive"}
{"molecule": "C[C@H]1CN([C@@H](C)CO)C(=O)Cc2cc(NS(=O)(=O)c3ccccc3)ccc2O[C@H]1CN(C)S(C)(=O)=O", "cytotoxicity call": "inactive"}
{"molecule": "COc1ccc(OC)c(S(=O)(=O)N2[C@@H]3CC[C@@H](C3)[C@H]2c2nc3cccc(OCc4ccccc4)c3[nH]2)c1", "cytotoxicity call": "inactive"}
{"molecule": "C[C@H]1CCCCO[C@H](CN(C)C(=O)NC2CCCCC2)[C@@H](C)CN([C@@H](C)CO)C(=O)c2cc(NC(=O)c3ccccc3)ccc2O1", "cytotoxicity call": "inactive"}
{"molecule": "C[C@H]1CCCCO[C@H](CN(C)S(=O)(=O)c2cccs2)[C@@H](C)CN([C@@H](C)CO)C(=O)c2cc(NC(=O)Nc3ccccc3)ccc2O1", "cytotoxicity call": "inactive"}
{"molecule": "COc1ccc(NC(=O)N(C)C[C@@H]2Oc3ccc(NC(=O)C4CC4)cc3C(=O)N([C@H](C)CO)C[C@@H]2C)cc1", "cytotoxicity call": "inactive"}
{"molecule": "COc1cc(-c2cc(=O)c3c(s2)N(c2ccc(OC)c(OC)c2)[C@@H](c2ccc(O)c(OC)c2)CC3=O)ccc1O", "cytotoxicity call": "inactive"}
{"molecule": "CCS(=O)(=O)Nc1ccc2c(c1)/C(=C(/Nc1ccc(CN3CCCCC3)cc1)c1ccccc1)C(=O)N2", "cytotoxicity call": "active"}
{"molecule": "C[C@H]1CN([C@@H](C)CO)C(=O)c2cc(C#Cc3ccncc3)cnc2O[C@H]1CN(C)S(=O)(=O)c1ccccc1F", "cytotoxicity call": "active"}
{"molecule": "NS(=O)(=O)c1ccc(NC(=O)[C@H]2CCCNC2=O)cc1", "cytotoxicity call": "inactive"}
{"molecule": "C[C@H]1CCCCO[C@@H](CN(C)S(=O)(=O)c2ccc(F)cc2)[C@@H](C)CN([C@@H](C)CO)C(=O)c2cc(NC(=O)NC3CCCCC3)ccc2O1", "cytotoxicity call": "inactive"}
{"molecule": "C[C@H]1CCCCO[C@@H](CN(C)S(=O)(=O)c2cccs2)[C@@H](C)CN([C@@H](C)CO)C(=O)c2cc(NC(=O)Nc3ccc(F)cc3)ccc2O1", "cytotoxicity call": "active"}
{"molecule": "C[C@H]1CN([C@@H](C)CO)C(=O)Cc2cc(NC(=O)Nc3cccc4ccccc34)ccc2O[C@@H]1CN(C)Cc1ccc2c(c1)OCO2", "cytotoxicity call": "inactive"}
{"molecule": "CCC(=O)c1ccc(O)cc1", "cytotoxicity call": "inactive"}
{"molecule": "C[C@@H]1CN([C@H](C)CO)C(=O)c2cc(NC(=O)Nc3ccc(C(F)(F)F)cc3)ccc2O[C@H]1CN(C)Cc1ccncc1", "cytotoxicity call": "inactive"}
{"molecule": "CC(C)(C)[S@@](=O)N1Cc2cc(C(=O)NCc3ccc4c(c3)OCO4)nc(-c3cccc(-c4cccnc4)c3)c2[C@H]1CCO", "cytotoxicity call": "inactive"}
{"molecule": "CCNC(=O)C[C@H]1C=C[C@@H](NC(=O)C2CCOCC2)[C@@H](CO)O1", "cytotoxicity call": "inactive"}
{"molecule": "C[C@@H]1CN([C@H](C)CO)S(=O)(=O)c2ccc(-c3cccc(F)c3)cc2O[C@@H]1CN(C)S(C)(=O)=O", "cytotoxicity call": "inactive"}
{"molecule": "COCC#Cc1ccc2c(c1)O[C@@H](CN(C)C(=O)C1CCOCC1)[C@@H](C)CN([C@H](C)CO)S2(=O)=O", "cytotoxicity call": "inactive"}
{"molecule": "C[C@@H]1CN([C@H](C)CO)C(=O)c2cc(NC(=O)Cc3ccccc3)ccc2O[C@@H](C)CCCCO[C@@H]1CN(C)Cc1ccc(C(F)(F)F)cc1", "cytotoxicity call": "inactive"}
{"molecule": "COc1cc(C=CC(=O)N2CCC=CC2=O)cc(OC)c1OC", "cytotoxicity call": "active"}
{"molecule": "COc1ccc(NC(=O)Nc2ccc3c(c2)C(=O)N([C@@H](C)CO)C[C@H](C)[C@@H](CN(C)Cc2ccc(C(F)(F)F)cc2)OCCCC[C@H](C)O3)cc1", "cytotoxicity call": "inactive"}
{"molecule": "COC(=O)CN(C)c1nnc(N)s1", "cytotoxicity call": "inactive"}
{"molecule": "C[C@@H]1CCCCO[C@H](CN(C)Cc2ccc(Cl)c(Cl)c2)[C@@H](C)CN([C@@H](C)CO)C(=O)c2cc(NS(=O)(=O)c3ccc(F)cc3)ccc2O1", "cytotoxicity call": "inactive"}
{"molecule": "C[C@H](CO)N1C[C@H](C)[C@H](CN(C)Cc2ccc(Oc3ccccc3)cc2)Oc2ccc(NC(=O)CCC(F)(F)F)cc2CC1=O", "cytotoxicity call": "active"}
{"molecule": "C[C@H]1CN([C@@H](C)CO)C(=O)c2cccc(NC(=O)c3nc4ccccc4s3)c2O[C@H]1CN(C)C(=O)Nc1ccc(C(F)(F)F)cc1", "cytotoxicity call": "active"}
{"molecule": "O=C(C[C@H]1CC[C@H]2[C@@H](COC[C@@H](O)CN2C(=O)Nc2ccc(Cl)c(Cl)c2)O1)NCc1ccncc1", "cytotoxicity call": "inactive"}
{"molecule": "C[C@H](CO)N1C[C@H](C)[C@@H](CN(C)S(=O)(=O)c2ccccc2F)Oc2ncc(C#Cc3ccncc3)cc2C1=O", "cytotoxicity call": "inactive"}
{"molecule": "C[C@@H]1CN([C@@H](C)CO)C(=O)c2cccc(NC(=O)Nc3ccc(C(F)(F)F)cc3)c2O[C@H]1CN(C)Cc1ccc(C(F)(F)F)cc1", "cytotoxicity call": "active"}
{"molecule": "C[C@H]1CN([C@@H](C)CO)C(=O)c2cc(NC(=O)Nc3ccc(F)cc3)ccc2O[C@@H]1CN(C)Cc1ccc(Cl)c(Cl)c1", "cytotoxicity call": "inactive"}
{"molecule": "C[C@@H]1CCCCO[C@H](CN(C)Cc2ccc(Cl)c(Cl)c2)[C@@H](C)CN([C@H](C)CO)C(=O)c2cc(NC(=O)c3ccccc3)ccc2O1", "cytotoxicity call": "inactive"}
{"molecule": "C[C@H](CO)N1C[C@H](C)[C@H](CN(C)C(=O)Nc2cccc3ccccc23)Oc2ncc(C#Cc3cccc(F)c3)cc2C1=O", "cytotoxicity call": "inactive"}
{"molecule": "C[C@@H]1CN([C@H](C)CO)C(=O)c2cc(NS(=O)(=O)c3ccc(F)cc3)ccc2O[C@@H]1CN(C)S(=O)(=O)c1ccc(F)cc1", "cytotoxicity call": "inactive"}
{"molecule": "CO[C@@H]1[C@@H](O[C@@H]2O[C@H](C)[C@@H](O[C@H]3C[C@@](C)(O)[C@@H](OC(=O)CC(C)C)[C@H](C)O3)[C@H](N(C)C)[C@H]2O)[C@@H](CC=O)C[C@@H](C)[C@@H](O)/C=C/C=C/CC(C)OC(=O)C[C@H]1OC(C)=O", "note": "(some centres undefined)", "cytotoxicity call": "active"}
{"molecule": "C[C@@H]1CN([C@@H](C)CO)C(=O)c2cccc(NS(=O)(=O)c3ccccc3)c2O[C@H]1CN(C)S(=O)(=O)c1cn(C)cn1", "cytotoxicity call": "inactive"}
{"molecule": "C[C@H]1CCCCO[C@H](CN(C)S(=O)(=O)c2ccccc2)[C@@H](C)CN([C@@H](C)CO)C(=O)c2cc(NC(=O)Nc3cccc4ccccc34)ccc2O1", "cytotoxicity call": "inactive"}
{"molecule": "CC(C)NC(=O)Nc1ccc2c(c1)C(=O)N([C@@H](C)CO)C[C@@H](C)[C@H](CN(C)C(=O)Nc1ccc(C(F)(F)F)cc1)OCCCC[C@H](C)O2", "cytotoxicity call": "inactive"}
{"molecule": "Cc1noc(C)c1NC(=O)N[C@@H]1C=C[C@@H](CC(=O)N2CCN(C)CC2)O[C@@H]1CO", "cytotoxicity call": "inactive"}
{"molecule": "C[C@@H]1CN([C@@H](C)CO)C(=O)c2cc(NC(=O)c3ccccc3)ccc2O[C@@H](C)CCCCO[C@@H]1CN(C)S(=O)(=O)c1ccc(Cl)cc1", "cytotoxicity call": "inactive"}
{"molecule": "CC/C=C\\C/C=C\\C/C=C\\C/C=C\\C/C=C\\C/C=C\\CCC(=O)OCC", "cytotoxicity call": "inactive"}
